# Screening results (PubChem)
# Sampled rows, rich in hits. Any-hit rate of the full collection: about 11%.
# CBFb RUNX1 block: qHTS Assay for Compounds Blocking the Interaction Between CBF-beta and RUNX1 for the Treatment of Acute Myeloid Leukemia; Runt-related transcription factor 1 (Homo sapiens) + Core-binding factor subunit beta …; AlphaScreen CBFb-His/RUNX1-biotin binding, biochemical; Potency, µM (series often up to 59.8 µM), hits mostly inhibitors; 230,000 tested, under 10 active
#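 AlphaScreen binding: CBFb-His and RUNX1-biotin (30 nM each) preincubated 20 min, compound added for 15 min, then nickel and streptavidin beads for 90 min, all at room temperature. Disruption of the interaction by any mechanism counts as activity.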
# HTT aggregate: qHTS Multiplex Assay to Identify Dual Action Probes in a Cell Model of Huntington: Aggregate Formation (GFP); PC12 HttQ103-GFP aggregates, Acumen cytometry, 40 h; Potency, µM (highest dose often 46.1 µM), usual class: inhibitors; 1.1% of 220,000 active; further: nearly all actives have a fitted effect of over 60% in size
#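 Aggregates are detected as GFP objects 1–25 µm with signal 6 STDEV over background in lysates of induced PC12 cells. These carry Huntingtin exon 1 with 103 glutamines fused to GFP under an ecdysone promoter; compounds titrated.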
# ALDH1A1 inh: qHTS Assay for Inhibitors of Aldehyde Dehydrogenase 1 (ALDH1A1); Aldehyde dehydrogenase 1A1 (Homo sapiens), P00352; Purified ALDH1A1, NADH fluorescence, propionaldehyde substrate; Potency, µM (doses to about 75.3 µM), most hits filed as inhibitors; 7.3% of 220,000 active; active means well fitted inhibition curve with a large enough effect, not every such curve was filed as active; inconclusive means small, poorly fitted or top-dose-only effect, or another doubt; inactive means no such curve, though single readings can be large or run the other way
# HPGD inh: qHTS Assay for Inhibitors of HPGD (15-Hydroxyprostaglandin Dehydrogenase) | Potency, µM, most hits filed as inhibitors | 15-hydroxyprostaglandin dehydrogenase [NAD(+)] (Homo sapiens), P15428 | purified HPGD, NADH fluorescence kinetic, PGE2 substrate | 4.3% of 150,000 active; active means well fitted inhibition curve with a large enough effect, not every such curve was filed as active; inconclusive means small, poorly fitted or top-dose-only effect, or another doubt; inactive means no such curve, though single readings can be large or run the other way
# Target sequence (P15428 whole entry, looked up): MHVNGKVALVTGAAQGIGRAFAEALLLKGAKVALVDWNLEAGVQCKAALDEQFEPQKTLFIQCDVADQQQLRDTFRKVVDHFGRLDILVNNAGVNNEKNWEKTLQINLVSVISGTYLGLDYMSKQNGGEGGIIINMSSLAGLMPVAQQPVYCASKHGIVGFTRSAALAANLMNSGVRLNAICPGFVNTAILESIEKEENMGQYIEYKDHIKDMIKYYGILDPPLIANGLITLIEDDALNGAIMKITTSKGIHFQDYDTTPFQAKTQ
#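 NADH formation kinetics: reaction with 30 uM PGE2 and 1 mM NAD+ (final), 20 nM enzyme, Tris-HCl pH 8 with Tween 20, after 15 min compound preincubation at room temperature. Fluorescence change, last versus first of five reads.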
# HTT cytoprotect: qHTS Multiplex Assay to Identify Dual Action Probes in a Cell Model of Huntington: Cytoprotection (ATP). PC12 HTT-Q103 induced, cytoprotection, ATP luminescence, 40 h. 0.14% of 230,000 active. Potency, µM (top dose mostly 56.4 µM), most hits filed as activators. AID 1471, 2008; further: nearly all actives have a fitted effect of over 45% in size
#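 Readout: ATPlite luminescence (ATP level). Model: stable PC12, inducible Htt exon1 Q103-GFP. Inducer: tebufenozide, 100 nM final. Compounds: dose series. No G418 in medium.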
# PNC inhibitor: High Content Assay for Compounds that inhibit the Assembly of the Perinucleolar Compartment; AID 2417, 2010; PC3M PTB-GFP, PNC prevalence imaging, 16 h; hits give low values; activity change (PNC), negative = inhibition, % at 10 µM; 3.1% of 140,000 active;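 active means readout at or below -70, meaning at least 70% loss of cells showing the perinucleolar compartment, a nuclear body marking cancer cells; inconclusive means readout between -30 and a set limit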
#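 Compounds are pinned in duplicate onto adhered PC3M cells stably expressing GFP-tagged PTB and incubated 16 h at 37 C. Cells are then fixed, nuclei stained with Hoechst, and PNC-positive cells counted.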
# A number is an active result; . = inactive; ? = inconclusive; / = not tested or not shown; [ ] = another dose, or the depositor's remark. Unless noted, the call rests on the fitted dose curve; in most records, active means well fitted curve in the direction sought with a large enough effect; inconclusive means small, poorly fitted or top-dose-only effect, or another doubt; inactive means no such curve, though single readings can be large; an effect the other way counts as inactive or inconclusive.
SMILES,CBFb RUNX1 block,HTT aggregate,ALDH1A1 inh,HPGD inh,HTT cytoprotect,PNC inhibitor
O=C(CNc1ccccc1)N/N=C/c1ccc2c(c1)OCO2,.,.,.,.,.[10 µM],.
O=C(CC1(O)C(=O)N(Cc2ccc3c(c2)OCO3)c2ccccc21)c1ccccc1 (centres undefined),.,.,8.91µM,.,.[10 µM],.
Cc1ccc(S(=O)(=O)Nc2ccc(S(=O)(=O)Nc3cc(C)nc(C)n3)cc2)cc1,.,.[9.22 µM],3.98µM,/,.,/
C[C@]12CCC(=O)C=C1CC[C@@H]1[C@H]2[C@@H](O)C[C@@]2(C)[C@H]1CC[C@]2(O)C(=O)CO,/,.,/,/,.,/
O=C1CC(NCCC2=CCCCC2)C(=O)N1c1cccc(Cl)c1Cl (centres undefined),.,.,5.62µM,.,.,.
N[C@@H](CSSC[C@H](N)C(=O)O)C(=O)O,.,/,/,/,/,/
CC(C)c1nnc(SCC(=O)NCc2ccc3c(c2)OCO3)n1C,.,.,.,.,.[10 µM],-100
CCC(=O)Nc1ccc(F)c(Cl)c1,.,.,.,.,.,-106
O=C(c1cc(-c2ccccc2)n[nH]1)N1CCc2c([nH]c3ccccc23)C1c1ccccn1 (centres undefined),?,.[9.22 µM],.,/,.[10 µM],/
CC1CCCCN1S(=O)(=O)c1ccc(NC(=O)c2cccc(-n3cnnn3)c2)cc1 (centres undefined),.,.,25.1µM,22.4µM,.,.
CCOC(=O)c1c(-c2cccs2)csc1NC(=O)C(C)(C)C,.,14.1µM,.,?,.,.
O=C(CN(Cc1ccco1)S(=O)(=O)c1ccccc1)N/N=C/c1ccccc1C(=O)O,?,.[9.22 µM],.,/,.[10 µM],/
O=C(CCCCCN1C(=O)c2ccccc2C1=O)Nc1ccc(F)cc1,.,.,?,17.8µM,.[10 µM],-100.0
COc1ccc(CNc2ccnc(-c3ccccc3CN(C)C)n2)c(OC)c1,/,/,.,/,.,/
C=CCN1C(c2cccc(C(F)(F)F)c2)=CS/C1=C(/C#N)c1nnc(N2CCOCC2)n1-c1ccccc1,.,.,14µM,.,/,.
CC(C)C1NC(=O)[C@H](CCCCN)NC(=O)[C@@H](Cc2c[nH]c3ccccc23)NC(=O)[C@H](Cc2ccc(O)cc2)NC(=O)[C@H](C)N(C)C(=O)[C@H](Cc2ccccc2)NC1=O (some centres undefined),.,/,.,.,/,/
O=C(NCc1ccccc1)NC1CCCCC1,.,.,.,?,.,.
Cc1cc2ccccc2c(=O)n1CC(=O)NCCC1=CCCCC1,.,.,25µM,/,.,/
COc1ccc(NC(=O)c2cccc(-n3cnnn3)c2)cc1,.,.,.,/,.[10 µM],.
CC1=C(C#N)C(=O)N(C2CCS(=O)(=O)C2)C(=O)/C1=C\c1ccco1 (centres undefined),/,.[9.22 µM],/,/,.[10 µM],/
CC1(C)CC2(CC(c3ccccc3)c3ccc(O)cc3O2)NC(=S)N1 (centres undefined),.,.[9.22 µM],.,/,.[10 µM],/
CC(C)C1S/C(=N/N=C/c2cccs2)NC1=O (centres undefined),.,.,?,25.1µM,.,?
Nc1nc(SCC(=O)N2CCCC2)[nH]c(=O)c1-c1ccccc1,.,.,.,.,.[0.074 µM],.
CCC(=O)Nc1ccc(SC#N)cc1C,.,.,2.51µM,.,?,.
CCNc1c([N+](=O)[O-])c(=O)oc2ccccc12,.,.[9.22 µM],17.8µM,/,.[10 µM],/
SMILES,CBFb RUNX1 block,HTT aggregate,ALDH1A1 inh,HPGD inh,HTT cytoprotect,PNC inhibitor
O=C(C1CCCCC1)N(CCN1CCN(c2ccccc2CO)CC1)c1ccccn1,.,/,.,/,.,/
COc1ccc(/C=C(/NC(=O)c2ccccc2)C(=O)N/N=C/c2ccc3c(c2)OCO3)cc1OC,.,?,.,31.6µM,.,.
O=C1CCN(Cc2nc(-c3ccc(Cl)cc3)no2)CCN1,.,.[9.22 µM],.,/,.[10 µM],/
CCCCS(=O)(=O)Nc1ccc(Cc2ccncc2)cc1,.,.,.,15.8µM,.[1.9 µM],.
Cc1nn(-c2ccccc2)c(N)c1Sc1cccc([N+](=O)[O-])c1,.,.,?,25µM,.[10 µM],.
Nc1cccc(B(O)O)c1,.,/,?,.,.,/
CCOCCCNC(=O)CN1C(=O)CSc2cc(S(=O)(=O)N3CCCCCC3)ccc21,.,.,10µM,/,.[0.074 µM],.
CCC(C)NC(=O)c1ccc(CSCc2cccc(F)c2)o1 (centres undefined),.,.[9.22 µM],?,.,.,.
Clc1ccc(CSc2ccc(-c3ccco3)nn2)cc1,.,.,.,/,.,/
CC1CCCC(C)N1C(=O)COC(=O)c1cc(Br)ccc1Cl (centres undefined),.,.,20µM,/,.,/
CC(=O)c1cccc(NC(=O)CC2Oc3ccc(C)cc3NC2=O)c1 (centres undefined),.,.,3.2µM,.,.,.
COC(=O)c1cc(N=CC2=C(O)CC(C)(C)CC2=O)cc(C(=O)OC)c1,.,.,?,.,.[10 µM],.
O=C(COc1ccc([N+](=O)[O-])cc1)N/N=C/c1cc([N+](=O)[O-])ccc1N1CCOCC1,.,.,3.5µM,.,.[10 µM],.
CN(C)c1ccc(N2C(=O)CSC2=S)cc1,/,.,2.2µM,.,.[10 µM],.
CCOC(=O)c1c(-c2ccc(C)o2)csc1NC(=O)CSc1nnc(C)s1,.,.,?,?,.[10 µM],?
O=C(CN1CCCCC1)N1CCCc2c1c(=O)oc1ccc(OCc3ccccc3)cc21,.,?,?,.,3.16µM,.
COc1ccccc1/C=C/C=N\N1CCN(Cc2ccccc2Cl)CC1,.,.,20µM,.,.[10 µM],.
O=C(NCc1cccc(F)c1)c1noc2c1CCCC2,?,.,?,20µM,.[10 µM],?
Cn1cnnc1SC1c2cccc3cccc(c23)C1NS(=O)(=O)c1ccccc1 (centres undefined),.,.,?,.,.[10 µM],?
